Compound activity deposited in PubChem by National Center for Advancing Translational Sciences (NCATS).
Hits are enriched below; roughly 7.5% of the tested compounds scored in any of these assays.
HCMV inh: qHTS Assay for inhibitors of the human cytomegalovirus (HCMV); HFF cells, HCMV-luciferase reporter, 72 h; hits give low values; AID 1259415, 2018; activity change, negative = inhibition, % at 57.5 µM; 410,000 tested, 4.5% active; in the data active means activity change below about -60%; inconclusive means no clear call, values can overlap the other calls; inactive means above about -39%
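Two compound doses tested in HFFs infected with HCMV-luciferase, MOI 1 PFU/cell, 72 h at 37C. Lysate luminescence read with OneGlo; data normalized against buffer-only and 10uM Salinomycin inhibitor controls.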
FMDV inh: High Throughput Screening for Foot and Mouth Disease Virus Antivirals; FMDV antiviral cell-based qHTS; Potency, µM (doses to about 57.9 µM), for inactives: at the top dose activity change, negative = inhibition, hits mostly inhibitors; 410,000 tested, 1.2% active; AID 1159524, 2015; calls by dose curve; tested in HEK293T cells; further: read-out not given here; potency means the concentration at half of the fitted maximal effect; nearly all actives have a fitted effect of over 45% in size
Vaccinia Venus: qHTS for Stage-Specific Inhibitors of Vaccinia Orthopoxvirus: Venus Reporter Primary qHTS; Vaccinia virus Venus reporter expression, fluorescence; Potency, µM (highest dose often 36.5 µM), inactives show at the highest dose activity change, negative = inhibition, most hits filed as inhibitors; 330,000 tested, 0.46% active; calls by dose curve; tested in A549 cells; further: potency means the concentration at half of the fitted maximal effect; nearly all actives have a fitted effect of over 30% in size
HCV inhibitor: qHTS Assay for Inhibitors of Hepatitis C Virus (HCV) | Huh7.5.1 HCVcc-Cre infection, luciferase reporter, 44 h | Potency, µM (highest dose often 41.8 µM), inactives show at the highest dose activity change, negative = inhibition, hits mostly inhibitors | 340,000 tested, 3.4% active | AID 651820, 2012; further: potency means the concentration at half of the fitted maximal effect
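HCVcc-Cre virus at an moi near 0.5 was added right after compound to cells cultured 4 h from seeding (1,000 cells/well). Luciferase activity was determined 44 h later, 15 min after substrate addition at RT.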
FBPA Giardia inh: qHTS Assay for Inhibitors of Fructose-1,6-bisphosphate Aldolase from Giardia Lamblia; A8B2U2; purified Giardia FBPA; Potency, µM (series often up to 59.6 µM), inactives show top-dose activity, negative = inhibition, actives largely listed as inhibitors; 290,000 tested, 0.71% active; AID 2451, 2010; further: potency means the concentration at half of the fitted maximal effect; nearly all actives have a fitted effect of over 55% in size
Target sequence (A8B2U2 whole entry, looked up): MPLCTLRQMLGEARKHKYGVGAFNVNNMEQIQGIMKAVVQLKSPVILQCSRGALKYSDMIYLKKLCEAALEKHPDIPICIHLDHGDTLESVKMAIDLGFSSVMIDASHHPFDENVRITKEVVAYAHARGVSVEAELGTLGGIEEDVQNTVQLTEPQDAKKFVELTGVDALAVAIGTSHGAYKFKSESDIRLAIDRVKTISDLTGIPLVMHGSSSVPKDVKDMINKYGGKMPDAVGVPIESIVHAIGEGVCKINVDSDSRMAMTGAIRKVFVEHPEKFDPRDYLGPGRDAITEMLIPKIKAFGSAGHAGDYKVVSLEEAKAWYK
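Giardia FBPA (40 nM reagent) was preincubated 10 min at RT with compound (up to 57.5 uM final), then substrate plus GAPDH/TPI/NAD/arsenate coupling system with diaphorase/resazurin was added; resorufin fluorescence (525/598 nm) was read after 20 min.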
VACV mCherry inh: qHTS for Stage-Specific Inhibitors of Vaccinia Orthopoxvirus: mCherry Reporter Primary qHTS; Vaccinia virus mCherry reporter infection, fluorescence; Potency, µM (doses to about 36.5 µM), inactives show top-dose activity change, negative = inhibition, most hits filed as inhibitors; 310,000 tested, 0.63% active; AID 720579, 2013; calls by dose curve; tested in A549 cells; further: potency means the concentration at half of the fitted maximal effect; nearly all actives have a fitted effect of over 35% in size
Numbers without * were called inactive; i = inactive; u = inconclusive; x = no result shown; [ ] = another dose, or the depositor's remark. Unless noted, the call rests on the fitted dose curve; in most records, active means well fitted curve in the direction sought with a large enough effect; inconclusive means small, poorly fitted or top-dose-only effect, or another doubt; inactive means no such curve, though single readings can be large; an effect the other way counts as inactive or inconclusive. On the % scale 0 is the no-effect control and ±100 the full control effect.

SMILES	HCMV inh	FMDV inh	Vaccinia Venus	HCV inhibitor	FBPA Giardia inh	VACV mCherry inh
CCN1CCN(Cc2ccc(NC(=O)c3cc(NC(=O)c4cnnc5ccccc45)cc(OC)c3)cc2C(F)(F)F)CC1	-94*	-19%	10µM*	u	-2%	u
CCCn1c(Cc2ccccc2)n[nH]c1=S	47	10%	-3%	6%	-2%	x
COC(=O)C1=C(C)N(Cc2cccc(C(F)(F)F)c2)C(=NCc2ccccc2C(F)(F)F)NC1c1cccc(F)c1 (stereo not drawn)	-78*	x	x	x	x	x
COc1ccccc1CNC(=O)Nc1nc(C(N)CCc2ccccc2)cs1 (stereo not drawn)	-8	u	-26%	x	x	-30%
COc1ccc2[nH]cc(/C=C/c3cc[n+](C)cc3)c2c1	-92*	-7%	x	7.9µM*	u	x
COC(=O)C1CCN(CC(=O)NC(=O)NC2CCCCC2)CC1	-98*	-2%	-10%	15%	4%	u
Cc1nn(-c2ccc(Cl)cc2)c2nc(-c3cccnc3)cc(C(F)(F)F)c12	36	-10%	-11%	x	x	-9%
CN(C)S(=O)(=O)c1cccc(NC(=O)c2cccc(S(=O)(=O)N3CCc4ccccc43)c2)c1	-95*	u	x	11µM*	x	x
C=C1C=C(C(F)F)n2ncc(C(=O)N3CCc4ccccc4C3)c2N1	x	x	-16%	x	x	4%
Cc1cc(C)c(OCC(=O)NCC(C)(C)N2CCOCC2)c(C)c1	-33	-9%	-7%	5%	x	-17%
COc1cccc(CS(=O)(=O)c2nnnn2-c2ccccc2)c1	x	x	x	x	-6%	x
COc1ccc(NC(=O)c2cc(-c3ccco3)nc3ccccc23)cc1S(=O)(=O)N1CCOCC1	15	-29%	0%	8.9µM*	u	-3%
O=C(Cn1nnc(-c2ccccc2Cl)n1)Nc1cccc(S(=O)(=O)N2CCCC2)c1	-25	-1%	-15%	u	x	-8%
O=C(Nc1ccc(O)cc1)c1ccc(NC(=O)C2CCCO2)cc1 (stereo not drawn)	-63*	19%	x	2%	x	x
Cc1nc2ccccc2nc1CN1CCOc2ccc(C(C)(O)COc3ccccc3)cc2C1 (stereo not drawn)	x	3%	-18%	x	x	-23%
Cc1ccc(-n2nc3c(=O)n(CCCC(=O)NCc4ccc(F)cc4)nc(C)c3c2C)cc1	-13	u	-14%	-22%	6%	-24%
Cc1ccc2[nH]c(=O)c(C3C(C#N)=C(N)Oc4c3ccc3cccnc43)cc2c1 (stereo not drawn)	-92*	u	u	10µM*	26%	10µM*
O=C(Nc1ccc(S(=O)(=O)N2CCCC2)cc1)c1ccc2c(=O)n3c(nc2c1)CCCCC3	-90*	u	-4%	11µM*	0%	-12%
O=C(N[C@@H](Cc1ccccc1)C(=O)CCl)OCc1ccccc1	-90*	32µM*	10µM*	u	-4%	10µM*
COc1ccccc1-c1coc2cc(O)ccc2c1=O	x	10%	-16%	x	-24%	-16%
Cc1ccc(Cn2c(=O)n(CCc3ccccc3)c(=O)c3c(C)c(C)sc32)cc1	-15	-6%	-1%	x	x	-12%
CC(=O)Nc1cccc(NC(=O)CSc2ncc(C(=O)Nc3ccc(F)cc3)c(=O)n2C)c1	4	u	1%	-4%	x	-10%
Clc1ccc(-n2ncc3c(NCCN4CCOCC4)ncnc32)cc1	u	u	u	u	2%	x
COc1ccc(NS(=O)(=O)c2cc(NC(=O)C3CC3)ccc2N2CCOCC2)cc1	u	95%	-10%	-24%	-3%	-12%
CCCCCn1c(=O)c2ccccc2n2c(CCl)nnc12	-12	20µM*	-4%	-25%	-2%	-9%
SMILES	HCMV inh	FMDV inh	Vaccinia Venus	HCV inhibitor	FBPA Giardia inh	VACV mCherry inh
O=C(N/N=C/c1cccc([N+](=O)[O-])c1)c1cccc(Br)c1	-11	16%	x	-8%	4%	x
COc1ccccc1NC(=O)c1nnn(-c2ccc(F)cc2)c1C	8	-2%	-10%	x	x	-5%
CCn1c(=NC(=O)c2ccc(N3C(=O)CCC3=O)cc2)sc2c(OC)ccc(OC)c21	-8	u	-26%	14µM*	-6%	-7%
COc1ccc2nc(C)cc(NCCN3CCOCC3)c2c1	-22	4%	-10%	1%	-5%	i
CCOc1ccc(CNC(=O)CCn2c(=O)c3cccn3c3ccc(F)cc32)cc1	-30	14%	-6%	x	x	1%
CC(C)(CSc1ncccn1)NS(=O)(=O)c1ccccc1	6	12%	-6%	20%	3%	-6%
Cc1cccc(C)c1NC(=O)Cn1cnc2c(=O)n(C)c(=O)n(C)c21	56	-17%	x	-3%	-1%	x
CC(=O)c1ccc2noc(-c3ccccc3)c2c1	-27	-3%	-17%	u	-4%	-19%
COc1ccc(OCC2Cc3c(-c4ccccc4)nc4c(c3CO2)CN(CCOc2ccccc2)CC4)cc1 (stereo not drawn)	x	x	x	x	0%[12.9 µM]	x
NC[C@@H]1O[C@H](c2ccccc2)Cc2c1ccc(O)c2O	x	-15%	x	x	u	x
COc1cccc(/C=C/C(=O)c2ccc3c(c2)OCCO3)c1OC	-96*	-1%	u	-11%	16%	u
O=C(Nc1ccc2oc(=O)ccc2c1)c1ccc(-c2ccc(Cl)cc2)o1	-8	-15%	-11%	12%	4%	-15%
CCOC(=O)c1c(C)[nH]c(C(=O)N2CCc3cc(OC)c(OC)cc3C2)c1C	3	u	-11%	11µM*	x	-3%
CCCn1c2ccccc2c2nc3ccccc3nc21	-17	-21%	-6%	u	-4%	-10%
Nc1ccc(Oc2ccccc2-c2ccccc2)cc1	-82*	7.9µM*	-19%	-6%	x	-23%
FC(F)(F)c1cccc(Sc2nc(-c3ccccc3)nnc2C(F)(F)F)c1	-5	u	-8%	14%	2%	x
NC(=S)N=Nc1c(O)n(Cc2ccccc2)c2ccccc12	u	-15%	0.32µM*	u	-3%	u
NS(=O)(=O)c1ccc(NC(=O)c2ccc(S(=O)(=O)N3CCCCCC3)cc2)cc1	-64*	-11%	-17%	-1%	x	-3%
O=C(c1cccc(S(=O)(=O)N2CCc3ccccc32)c1)N1CCN(c2ccccn2)CC1	-78*	u	-5%	u	-6%	u
COc1ccc(C(=O)NCc2ccccc2)cc1S(=O)(=O)N1CCCc2ccccc21	-27	47%	-22%	11µM*	-2%	u
COc1cccc(C2/C(=C(/O)c3ccc4c(c3)OCO4)C(=O)C(=O)N2CCN2CCOCC2)c1 (stereo not drawn)	-62*	6%	x	4%	x	x
CCOc1ccc(CCN2C(=S)N([C@@H](CC(C)C)CN3CCCC3CN3C(=S)NC[C@@H]3Cc3ccc(O)cc3)C[C@@H]2Cc2ccc(O)cc2)cc1 (stereo partly drawn)	-84*	u	10µM*	11µM*	x	u
COc1ccc2c(c1)C(=NO)c1cc(OC)ccc1-2	u	8%	-20%	8.9µM*	1%	u
CCC(=NCCOc1ccc(Cl)cc1)c1c(O)n(C)c(=O)n(C)c1=O	u	25µM*	-17%	14%	-2%	-26%
